The text below walks through data of PubChem BioAssay AID434962 (The Scripps Research Institute Molecular Screening Center, 2010).

The campaign covered roughly 320,000 compounds. About 1,300 (0.41%) were called active.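 The calls were made as follows: active = percent inhibition above the average of all tested compounds plus 3 SD, set per screening campaign (cut at about 16% in these data); inactive = the rest.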 Shown is part of a subset that was picked to be rich in actives.

For the test, the target named is Insulin-degrading enzyme (Homo sapiens) (UniProt P14735). In words: human IDE inhibitors in live cells, primary screen, fluorescence polarization, HEK cells, FAbetaB substrate (AID 434962).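 Also: IDE supplied by intact live HEK cells; FP after avidin binding of uncleaved biotin substrate so inhibition keeps polarization high; 0% = DMSO wells and 100% = 60 µM reference IDE inhibitor Ii1.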 The settings on record: FAbetaB cleavage, at 5.59 µM, hits give high values.
Sequence of Insulin-degrading enzyme (Homo sapiens) (P14735 whole entry, looked up): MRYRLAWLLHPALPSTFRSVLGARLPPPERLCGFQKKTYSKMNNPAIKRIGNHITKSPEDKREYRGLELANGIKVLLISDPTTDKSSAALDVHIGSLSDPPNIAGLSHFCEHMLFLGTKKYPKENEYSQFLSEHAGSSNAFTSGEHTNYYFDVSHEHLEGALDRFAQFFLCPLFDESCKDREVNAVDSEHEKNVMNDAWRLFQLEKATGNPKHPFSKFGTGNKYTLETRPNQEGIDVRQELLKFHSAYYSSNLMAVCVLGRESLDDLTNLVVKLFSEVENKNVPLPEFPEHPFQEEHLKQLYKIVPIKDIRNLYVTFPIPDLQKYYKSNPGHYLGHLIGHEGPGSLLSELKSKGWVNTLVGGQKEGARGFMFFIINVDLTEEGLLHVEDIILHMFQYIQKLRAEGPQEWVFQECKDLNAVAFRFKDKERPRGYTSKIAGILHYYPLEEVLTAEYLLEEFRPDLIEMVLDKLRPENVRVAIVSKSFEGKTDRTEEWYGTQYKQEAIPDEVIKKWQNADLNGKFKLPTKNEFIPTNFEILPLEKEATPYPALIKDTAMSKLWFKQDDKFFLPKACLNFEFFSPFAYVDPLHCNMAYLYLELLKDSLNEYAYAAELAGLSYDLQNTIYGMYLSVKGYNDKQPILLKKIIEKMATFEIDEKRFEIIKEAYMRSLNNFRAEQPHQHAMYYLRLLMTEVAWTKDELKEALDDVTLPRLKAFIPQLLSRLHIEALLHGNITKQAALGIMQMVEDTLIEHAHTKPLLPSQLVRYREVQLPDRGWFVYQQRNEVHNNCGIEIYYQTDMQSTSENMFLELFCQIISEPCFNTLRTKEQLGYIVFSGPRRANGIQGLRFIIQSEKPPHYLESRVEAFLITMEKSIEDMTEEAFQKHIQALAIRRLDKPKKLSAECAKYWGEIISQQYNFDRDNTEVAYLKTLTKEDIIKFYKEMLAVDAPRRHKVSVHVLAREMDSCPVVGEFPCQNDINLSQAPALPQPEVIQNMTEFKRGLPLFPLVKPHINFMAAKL
By inhibition is commonly meant the drop in the measured response relative to a control, in per cent. As to `CCC(C)(C)NC(=O)CN(C(=O)CCC(=O)Nc1nccs1)c1ccc2c(c1)OCO2`, the inhibition was -1.66% (inactive).
For `CN1CCNC(=O)C1CC(=O)NCCC1=CCCCC1` (configuration not stated), the inhibition is 1.39% (inactive).
Consider `CCCc1cc(=O)oc2c(C)c(OCC(=O)N3CCC(C(=O)O)CC3)ccc12`, for which the inhibition is 0.15% (inactive).
As for `O=C(CCc1nnc(Cc2ccc3c(c2)OCO3)o1)NCCc1ccccc1Cl`, the inhibition was 0.48% (inactive).
The result for `CCOc1cc(/C=C2/C(=N)N3OC(C)=CC3=NC2=O)ccc1OC` reads 0.06% (inactive); that for `COc1cccc(CNC(=O)Cn2c(=O)oc3cc(S(=O)(=O)N4CCCCC4)ccc32)c1`, 4.33% (inactive); that for `O=C(CSc1ncnc2sccc12)N1CCN(C(=O)c2cccs2)CC1`, 3.13% (inactive).
Then `CCCCc1cc(=O)oc2c(C)c(OCC(=O)N3CCC(C(N)=O)CC3)ccc12`, with 21.3% (active).
As to `COc1ccc(Br)cc1C(=O)NC(=S)Nc1cc(-c2nc3ccccc3[nH]2)ccc1C`, the inhibition is 24.5% (active).
With `C=CCOc1cccc(C2C(C(=O)c3ccc(C)o3)=C(O)C(=O)N2c2nnc(C)s2)c1` (configuration not stated), the inhibition is 24% (active).
On to `Cn1c(NC(=O)c2ccco2)c(-c2ccccc2Cl)c(=O)c2ccccc21`, for which the inhibition is -1.57% (inactive).
Then `Cc1nnc(Sc2nc3c(c(=O)[nH]c(=O)n3C)n2Cc2ccccc2)s1`, with 1.7% (inactive).
As to `O=C(COc1ccc(/C=N/NC(=O)c2ccc(O)cc2)cc1)Nc1ccc([N+](=O)[O-])cc1`, the inhibition is 0.35% (inactive).
For the molecule `COc1cccc(CNC(=O)COc2cc(O)c3c(c2)OC(C)(C)CC3=O)c1`, the inhibition is 0.91% (inactive).
With `O=[N+]([O-])c1c(NCCO)cc(Sc2nc3ccccc3s2)c2nonc12`, the inhibition was 21.8% (active).
Then `COc1ccc(/C=C(\NC(=O)c2ccccc2)C(=O)NCCN2CCOCC2)cc1OC`, with 0.14% (inactive).
In the case of `O=C(N/N=C/c1ccc(OC(=O)c2ccccc2Cl)cc1)c1ccc(O)cc1`, the inhibition was 17.1% (active).
As for `Cc1ccc(Cn2cc(C(=O)NN)c(=O)c3ccc(F)cc32)cc1`, the inhibition was 0.01% (inactive).
Turning to `CCN(C(=O)CSc1nnnn1-c1ccc(OC)cc1)C1CCS(=O)(=O)C1` (configuration not stated), the inhibition is -3.64% (inactive).
The result for `COc1ccc(Br)cc1C(=O)Nc1cccc(C)c1C` reads 2.56% (inactive); that for `COCCCNC(=O)/C=C/c1ccc(OCc2c(F)cccc2Cl)cc1`, 11.8% (inactive).
In the case of `C=CCSc1nc2c(c(=O)[nH]c(=O)n2C)n1Cc1ccccc1`, the inhibition is -11.6% (inactive).
Then `CCOC(=O)CC1C(=O)NCCN1c1nc2c(C)cccn2c(=O)c1/C=C1\SC(=S)N(C(C)CC)C1=O` (configuration not stated), with 114% (active).
As to `Cc1cc(OCC(=O)N2CCN(c3ncccn3)CC2)ccc1Cl`, the inhibition was -0.8% (inactive).
The result for `CCOC(=O)c1nn(-c2cccc(C)c2)cc1C(=O)c1ccccc1` reads -1.22% (inactive); that for `Cc1cc2nc3c(=O)n(Cc4ccccc4)c(=O)[nH]c3nc2cc1N`, 20.4% (active); that for `COC(=O)c1ccc(/C=C/c2c(-c3ccc(OC)cc3)sc3ccccc23)cc1`, 1.82% (inactive).
For `COC(=O)Nc1ccc(S(=O)(=O)Nc2cc(OC)nc(OC)n2)cc1`, the inhibition is 0.87% (inactive).
The result for `COc1ccc(NS(=O)(=O)c2ccc(NC(=O)C(C)(C(F)(F)F)C(F)(F)F)cc2)nn1` reads 6.58% (inactive); that for `O=C(O)/C=C/c1ccc(OCCCF)cc1`, -0.17% (inactive); that for `CNC(=O)/C(C#N)=C/c1c(F)cccc1Cl`, -1.39% (inactive).
As to `CC1(C)Cc2cccc(OCC(=O)NCc3ccccc3)c2O1`, the inhibition is 0.56% (inactive).
For `Cc1[nH]c2ccccc2c1/C=C(/C#N)C(=O)NC(C)C`, the inhibition is -1.7% (inactive).
`CN1CCC(=NNC(=O)c2ccc(N(Cc3ccc(Cl)cc3)S(C)(=O)=O)cc2)CC1`: the inhibition was 8.43% (inactive).
Turning to `O=C(Cn1[nH]c(=O)c2ccccc2c1=O)Nc1cccc(-c2nnc3n2CCCCC3)c1`, the inhibition is 7.74% (inactive).
As for `CCN1CCCC1CNC(=O)c1cc2cc(OC)c(OC)cc2[nH]1` (configuration not stated), the inhibition is 1.37% (inactive).
Turning to `COc1ccccc1N(C)C(=O)c1cc(S(=O)(=O)N2CCc3ccccc32)cn1C`, the inhibition is -0.28% (inactive).
The result for `CC1(C)Cc2cccc(OCC(=O)N3CCN(c4ccc([N+](=O)[O-])cc4)CC3)c2O1` reads 18.8% (active); that for `O=C(CNC(=O)c1ccco1)NNC(=O)c1ccc(Br)cc1`, 2.95% (inactive); that for `O=C(C1=C[C@H](c2coc3ccccc3c2=O)C[C@H](OCc2ccc(CO)cc2)O1)N1CCOCC1`, 4.19% (inactive).
Then `Cc1ccccc1Nc1nnc(SCC(=O)c2cc3ccccc3o2)s1`, with 18.7% (active); and `Cn1ncc2c(N3CCCCC3)nc(NCCCO)nc21`, with 4.87% (inactive).
Then `COc1ccc(C(=O)Nc2nc(-c3ccc(S(=O)(=O)N4CCOCC4)cc3)cs2)cc1`, with 24.5% (active); and `COc1ccccc1N(CC(=O)Nc1ccc(C(F)(F)F)cc1)S(C)(=O)=O`, with -2.79% (inactive); and `CN(C1CCS(=O)(=O)C1)S(=O)(=O)c1ccc2ccccc2c1` (configuration not stated), with 5.04% (inactive).
`Cc1ccc(S(=O)(=O)N2CCN(CC(=O)N/N=C/c3ccc(Br)s3)CC2)cc1`: the inhibition was 2.15% (inactive).
Then `O=C(Nc1sc2c(c1C(=O)O)CCC2)c1ccccc1F`, with -2.01% (inactive); and `Cc1ccc(CC(=O)Nc2ccc(S(=O)(=O)N3CCOCC3)cc2)cc1C`, with 3.81% (inactive); and `N#C/C(=C/c1ccc(N2CCOCC2)o1)C(=O)N1CCOCC1`, with 14.4% (inactive).
Consider `COc1ccc2nc3n(c(=O)c2c1)-c1ccc(Cl)cc1C(=O)NC3Cc1ccccc1` (configuration not stated), for which the inhibition was 4.46% (inactive).
As to `CCN(CC(=O)Nc1c(F)cccc1F)C(=O)C1CCC1`, the inhibition was -0.82% (inactive).
Take `CC(C(=O)c1ccc(-c2ccccc2)cc1)[n+]1cccc(Br)c1` (configuration not stated): the inhibition was 23.5% (active).
For `COc1ccc(OCCCn2cccc2/C=C2/C(=N)N3OC(C)=CC3=NC2=O)cc1`, the inhibition was 1.48% (inactive).
Take `O=C(O)c1ccccc1CSc1nc2ccccc2s1`: the inhibition was -2.6% (inactive).
In the case of `CCN1CCCC1Cn1cnc2c([nH]c3cc(OC)ccc32)c1=O` (configuration not stated), the inhibition is 6.02% (inactive).
As to `CCCCn1c(SCc2ncc(-c3ccccc3)o2)nc2cc(S(N)(=O)=O)ccc21`, the inhibition was 2.94% (inactive).
As to `CC1CCCCN1S(=O)(=O)CCNC(=O)c1ccccc1` (configuration not stated), the inhibition was 1.88% (inactive).
On to `CCn1c(O)c(N=NC2=NC(=O)CS2)c2cc(C)ccc21`, for which the inhibition is 5.14% (inactive).
Then `COC(=O)c1cc(C(=O)OCC(=O)Nc2cc(C)on2)cc([N+](=O)[O-])c1`, with 0.35% (inactive); and `Cc1cccc(C)c1NC(=O)COC(=O)c1ccccc1O`, with 3.87% (inactive).
For the molecule `Cc1c(C(=O)Nc2cccc(S(=O)(=O)N3CCOCC3)c2)oc2ccccc12`, the inhibition was -1.96% (inactive).
On to `CN(C)Cc1ccc(F)cc1Sc1cc(Cl)ccc1Cl`, for which the inhibition is 7.05% (inactive).
Consider `O=C1CCN(CCCc2ccccc2)CCN1CCO`, for which the inhibition is 9.53% (inactive).
As for `Cc1cc(Cl)ccc1OCCCC(=O)Nc1cccc(-n2cnnn2)c1`, the inhibition was 6.2% (inactive).
For `Cc1cc2c(cc1S(=O)(=O)NCc1ccc(Cl)cc1)OCC(=O)N2`, the inhibition was 5.28% (inactive).
`COc1cc(NS(=O)(=O)c2ccc(NC(=S)NC(=O)c3ccc(Br)cc3)cc2)ncn1`: the inhibition is -2.01% (inactive).
The result for `Cc1cc(Cl)ccc1OCCCC(=O)NCc1ccccn1` reads -0.14% (inactive); that for `CCOc1ccccc1Nc1nnc(SCC(=O)Nc2cc(C)on2)s1`, 3.25% (inactive).
Then `COc1cc(/C=C(\C#N)c2nc3ccccc3[nH]2)ccc1O`, with 121% (active).
For the molecule `Cc1cc(=O)oc2c1ccc1ccccc12`, the inhibition was 7.29% (inactive).
As for `O=C(COC(=O)CCc1ccc(S(=O)(=O)N2CCOCC2)cc1)Nc1cccc(Cl)c1`, the inhibition is 1.15% (inactive).
As for `Cc1ccc(C)c(NC(=O)c2cc(-c3cc(C)cc(C)c3O)n[nH]2)c1`, the inhibition is -3.27% (inactive).
Regarding `COc1ccc(N2C(=O)/C(=C\c3ccco3)N=C2SCC(N)=O)cc1Cl`, the inhibition was 6.2% (inactive).
`COc1cc(/C=C(\C#N)c2nc3c(s2)CC(C)CC3)ccc1O` (configuration not stated): the inhibition is 89.3% (active).
`Cc1ccc2c(c1)c1ncnc(N3CCc4ccccc4C3)c1n2C`: the inhibition is 39.7% (active).
Then `COc1cccc(/C=C/C(=O)OCC(=O)N2CCCc3ccccc32)c1`, with 0.1% (inactive).
Regarding `COc1cccc(-n2c(Cc3cc(=O)[nH]c(=O)[nH]3)nnc2SCC(=O)Nc2ccccc2)c1`, the inhibition was 2.57% (inactive).
In the case of `O=C1N/C(=C/c2cccs2)C(=O)N1Cc1ccc(F)cc1`, the inhibition is -2.86% (inactive).
As to `C=CCOc1ccccc1NC(=O)CN1C(=O)CNC1=O`, the inhibition was -0.94% (inactive).
The result for `CN(C(=O)COC(=O)c1cc(-c2ccco2)nc2ccccc12)C1CCS(=O)(=O)C1` (configuration not stated) reads -3.18% (inactive); that for `Cc1c(-c2cccc(Cl)c2)nc2ccccc2c1C(=O)OCC(=O)N(C)C1CCS(=O)(=O)C1` (configuration not stated), 18.3% (active); that for `COc1ccccc1C(=O)OCC(=O)Nc1cccc(S(=O)(=O)NC2=NCCCCC2)c1`, 0.13% (inactive).
As to `O=C(CCc1ccc(S(=O)(=O)N2CCOCC2)cc1)Nc1ccc2ccccc2c1`, the inhibition is 26.8% (active).
With `CS(=O)(=O)N(Cc1ccc(Cl)cc1)c1ccc(C(=O)NCCSCc2ccco2)cc1`, the inhibition is 2.58% (inactive).
Take `COc1ccc(/C=C2\SC(=S)N(CCC(=O)Nc3cccc(C(=O)O)c3)C2=O)cc1OC`: the inhibition was 1.95% (inactive).
For the molecule `CCc1ccccc1N(CC(=O)N1CCN(c2ccccc2F)CC1)S(C)(=O)=O`, the inhibition is -4% (inactive).
Regarding `N#CC1=C(N)Oc2c(sc3ccccc23)C1c1ccco1` (configuration not stated), the inhibition is 37.7% (active).
With `CC1CCCC(NC(=O)COC(=O)[C@@H]2CC(O)CN2S(=O)(=O)c2ccc3c(c2)OCCO3)C1C` (some centres not stated), the inhibition is 2.16% (inactive).
On to `COCCNC(=O)/C(C#N)=C/c1cccc(OCc2ccccc2)c1`, for which the inhibition is 3.27% (inactive).
Take `O=C(CN1C(=O)NC2(CCCCC2)C1=O)NCCc1c[nH]c2ccccc12`: the inhibition is 1.64% (inactive).
As to `CCOc1cc(C(=O)Nc2ncccn2)cc(OCC)c1OCC`, the inhibition was -0.15% (inactive).
The result for `Cc1ccc(C)c(NS(=O)(=O)c2ccc(OCC(=O)NCc3cccnc3)cc2)c1` reads 4.06% (inactive).
